Compounds without any hit were thinned out: in the full panel of roughly 83,000, 20% have a hit.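 Cell lines were cultured in 96-well plates, exposed to a single compound concentration, and assessed for percent growth 48 hours later.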 The source made the active and inactive calls. The calls were made as follows: active = growth percent below 10; inactive = the rest.
How the values were obtained:
Assay in all cases: NCI-60 one-dose screen, 48 h (100 = growth as untreated, 0 = no growth, -100 = all killed)
Settings in all cases: 10 µM unless noted
[1] = test system: RPMI-8226 leukemia
[2] = test system: OVCAR-8 ovarian
[3] = test system: OVCAR-5 ovarian
[4] = test system: OVCAR-4 ovarian
[5] = test system: SK-OV-3 ovarian
[6] = test system: IGROV1 ovarian
[7] = test system: OVCAR-3 ovarian
[8] = test system: HS 578T breast
[9] = test system: NCI/ADR-RES ovarian

Measured: growth

CCOC(=O)C1=C(N)N(c2ccccc2)C2=C(C(=O)CC(C)(C)C2)C1c1ccc(N2CCOCC2)cc1 (stereo unspecified)
inactive: [1] 96.2% | [2] 97.1% | [3] 101% | [4] 101% | [5] 102% | [6] 108% | [7] 113% | [8] 95.1% | [9] 100%

Cc1ccc(C(SCCNCc2cc(N(C)C)ccn2)(c2ccccc2)c2ccccc2)cc1
active: [1] -54.6% | [2] -52.5% | [3] -19.9% | [5] -10.5% | [6] 6.28% | [7] -46.7% | [8] -45.7% | [9] -56.8%
inactive: [4] 11.4%

COc1cc2c(c(OC)c1OC)C(=O)CC(c1cccc(NC(=O)c3cc([N+](=O)[O-])ccc3Cl)c1)O2 (stereo unspecified)
inactive: [1] 30.3% | [3] 67.2% | [4] 57.2% | [5] 57.1% | [6] 12.5% | [7] 16% | [8] 15.1% | [9] 15%
active: [2] -11.6%

COc1ccc(NC(=O)Cn2c(/C=C/c3cccc([N+](=O)[O-])c3)nc3ccccc3c2=O)cc1
inactive: [1] 124% | [2] 43.3% | [3] 118% | [4] 44.7% | [5] 42% | [6] 104% | [7] 50.7% | [8] 66.8% | [9] 70.8%

Nc1n[nH]c2cccc(C#Cc3cccc(NC(=O)c4cccc(Cl)c4)c3)c12
inactive: [1] 29.9% | [2] 21.4% | [3] 53.2% | [4] 39.9% | [5] 15.7% | [6] 21.6% | [7] 43.3% | [8] 43.2% | [9] 25.6%

COc1ccc(C(=O)/C=C/c2ccccc2Cl)cc1S(N)(=O)=O
inactive: [1] 120% | [2] 110% | [3] 99.3% | [4] 118% | [5] 110% | [6] 101% | [7] 90.7% | [8] 107% | [9] 104%

COc1ccc(C(=O)/C=C/c2cccc(Br)c2)cc1S(N)(=O)=O
active: [1] -15.9% | [2] -95.1% | [3] -92% | [4] 7.28% | [5] 8.53% | [6] -33.7% | [7] -47.7% | [9] -21.5%
inactive: [8] 30.8%

O=C(COc1ccc(NC(=O)Nc2ccc(Cl)c(Cl)c2)cc1)N=Nc1c(O)[nH]c2ccc([N+](=O)[O-])cc12
inactive: [1] 55.4% | [2] 78.1% | [3] 74.4% | [4] 75.2% | [5] 95.2% | [6] 74.4% | [7] 56.8% | [8] 57.4% | [9] 100%

O=C(NNc1nc2cc(F)ccc2n2c(CN3CC4CNCC4C3)ccc12)c1ccncn1 (stereo unspecified)
inactive: [1] 21.6% | [2] 13% | [3] 34.8% | [4] 28.6% | [5] 31.5% | [6] 22.1% | [7] 43.1% | [8] 45.3% | [9] 59.8%

CC(=O)N1CCN(Cc2ccc3c(NNC(=O)c4cnccn4)nc4cc(F)ccc4n23)CC1
active: [9] 7.69%
inactive: [1] 25.7% | [2] 17.2% | [3] 50.1% | [4] 32.6% | [5] 25% | [6] 28.2% | [7] 56.7% | [8] 56.3%

COc1cc2c(c(OC)c1OC)C(=O)CC(c1cccc(NC(=O)c3cc(N)ccc3Cl)c1)O2 (stereo unspecified)
inactive: [1] 40.2% | [2] 18.8% | [3] 100% | [4] 52.7% | [5] 65.6% | [6] 72.9% | [7] 33.8% | [8] 80.6% | [9] 20.5%

Cn1cc(-c2nnc(N)nc2-c2c[nH]c3ccc(F)cc23)c2cccnc21
inactive: [1] 49.1% | [2] 49.3% | [3] 83.3% | [4] 77.6% | [5] 65.8% | [6] 40.7% | [7] 25.3% | [8] 42% | [9] 72.9%

COc1ccc(C2=NN(c3ccccc3)C(c3ccc(OCc4ccccc4)c(OC)c3)C2)cc1OC (stereo unspecified)
inactive: [1] 120% | [2] 92.6% | [3] 102% | [4] 113% | [5] 98.1% | [6] 102% | [7] 109% | [8] 94.1% | [9] 109%

COc1ccc(C(=O)/C=C/c2cccc(Cl)c2)cc1S(N)(=O)=O
active: [1] -5.22% | [2] -70.3% | [3] -17.8% | [6] 6.51% | [7] -58.8%
inactive: [4] 46.4% | [5] 49.8% | [8] 95.4% | [9] 14.3%

O=C(NNc1nc2cc(C(F)(F)F)ccc2n2cccc12)c1cnccn1
inactive: [8] 16.3%
active: [1] 1.97% | [2] -77.2% | [3] -59.2% | [4] -43.9% | [5] -88.2% | [6] -16.3% | [7] -47.7% | [9] -12%

CN1CCN(c2ccc3c(c2)nc(NNC(=O)c2cnccn2)c2cccn23)CC1
inactive: [6] 12.4% | [8] 34.1%
active: [1] 5.23% | [2] -79.4% | [3] -25% | [4] -37.6% | [5] -51.3% | [7] -19.7% | [9] -10%

O=C1N/C(=N\c2nccs2)S/C1=C\C=C/c1ccccc1
inactive: [1] 39.4% | [2] 13.7% | [3] 61.8% | [4] 44.5% | [5] 77.7% | [6] 30.3% | [7] 50.7% | [8] 85.2% | [9] 37.4%

COc1ccccc1/C=C/C(=O)c1ccc(OC)c(S(N)(=O)=O)c1
inactive: [3] 12.4% | [4] 42.9% | [5] 47.5% | [6] 38.9% | [8] 60.4% | [9] 22.9%
active: [1] 4.34% | [2] -9.18% | [7] 7.84%

O=C(NNc1nc2cc(F)ccc2n2c(C(=O)N3CCN(C4CC4)CC3)ccc12)c1ncccn1
inactive: [1] 25.1% | [2] 22.1% | [3] 38.4% | [4] 29.5% | [5] 22.1% | [6] 30.4% | [7] 57.7% | [8] 66.5% | [9] 16.6%

COc1ccc(-c2nnc3ccc(N/N=C/c4ccc(O)cc4)nn23)cc1
inactive: [1] 13.1% | [2] 45.4% | [3] 88.9% | [4] 47.9% | [5] 104% | [6] 39.3% | [7] 37.6% | [8] 46.8% | [9] 26%

COc1ccc(C(=O)/C=C/c2cccc(Cl)c2Cl)cc1S(N)(=O)=O
inactive: [4] 35.9% | [5] 43.3% | [6] 10.1% | [8] 35.6% | [9] 13.3%
active: [1] -8.84% | [2] -64% | [3] -7.8% | [7] -56.1%

COc1ccc(-c2nc3cc(C)ccc3n2CC(=O)N=Nc2c(O)[nH]c3ccc(Br)cc23)cc1
inactive: [1] 42% | [5] 35% | [6] 23.9% | [7] 14.9% | [8] 20.3%
active: [2] -61.8% | [3] -4.99% | [4] -18.3% | [9] -22%

COc1cc2c(c(OC)c1OC)C(=O)CC(c1cccc(NC(=O)c3cc(NC(=O)[C@@H](N)CO)ccc3C)c1)O2 (stereo partly specified)
inactive: [1] 108% | [2] 104% | [3] 101% | [4] 112% | [5] 111% | [6] 114% | [7] 121% | [8] 110% | [9] 104%

COc1ccc(C(=O)/C=C/c2cccc3ccccc23)cc1S(N)(=O)=O
active: [1] -10.6% | [2] -13.6% | [3] 1.13% | [7] -50.7%
inactive: [4] 43.5% | [5] 44.7% | [6] 38.7% | [8] 55.2% | [9] 15.1%

COCOc1cc2oc(C(=O)N[C@@H](Cc3ccccc3)C(O)C(=O)NCc3ccccc3)c(C)c(=O)c2cc1OCOC (stereo partly specified)
inactive: [1] 99.3% | [2] 22.2% | [3] 91.8% | [4] 43.9% | [5] 33.4% | [6] 101% | [7] 99% | [8] 71.4% | [9] 98.5%

O=C1C(=Nc2ccc(F)c(Cl)c2)c2cccc3cccc1c23
active: [1] 8.45% | [2] 3.58%
inactive: [3] 94.7% | [4] 86.1% | [5] 87.4% | [6] 66.4% | [7] 25.3% | [8] 89.9% | [9] 84.1%

Cc1nc(Nc2ncc(C(=O)Nc3c(C)cccc3Cl)s2)cc(N2CCN(CCCNC(=O)COc3ccc(C4CCC(=O)NC4=O)cc3)CC2)n1 (stereo unspecified)
inactive: [1] 76.4% | [2] 34% | [3] 26.3% | [4] 85.8% | [7] 72% | [9] 106%
active: [5] -17.9% | [6] -45.2% | [8] -16%

COc1ccc(C(=O)/C=C/c2cc3c(cc2Br)OCO3)cc1S(N)(=O)=O
active: [1] -13.6% | [2] -21% | [3] -7.93% | [6] 3.7% | [7] -57.5%
inactive: [4] 28% | [5] 69% | [8] 30.3% | [9] 13.8%

Cc1ccc(C(=O)CSc2nc3ccc(C)cc3c(=O)n2-c2ccc(F)cc2)cc1
active: [8] -8.71%
inactive: [1] 98.5% | [2] 31.3% | [3] 84.8% | [4] 28.6% | [5] 54.9% | [6] 80.5% | [7] 89.5% | [9] 40.6%
